Source: PubChem BioAssay (National Center for Advancing Translational Sciences (NCATS))
TDP1 cell CPT = DT40-hTDP1 cell growth loss with CPT. Potency, µM (doses to about 46.2 µM), without a hit: at the top dose activity change, negative = growth inhibition, usual class: inhibitors. AID 686979. actives 12% (n = 420,000). chicken DT40 Tdp1-/-;hTDP1 cells + 20 nM CPT, ATP luminescence, 48 h; also: potency is read from the fitted curve at half-maximal effect; nearly all actives have a fitted effect of over 55% in size
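Chicken DT40 Tdp1-/- cells stably complemented with human TDP1 were seeded at 400 cells/well in medium containing 20 nM camptothecin, exposed to pin-transferred compounds, and grown at 37 °C for at least 48 hr. Viability was read as ATP luminescence.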
TDP1 cell noCPT = qHTS for Inhibitors of human tyrosyl-DNA phosphodiesterase 1 (TDP1): qHTS in cells in absence of CPT; Potency, µM (highest dose often 46.2 µM), for inactives: top-dose activity change, negative = growth inhibition, actives largely listed as inhibitors; DT40 Tdp1-/- hTDP1 cells, no CPT, ATP luminescence, 48 h; actives 15% (n = 420,000); AID 686978, 2013; also: potency is read from the fitted curve at half-maximal effect; nearly all actives have a fitted effect of over 55% in size
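Stably hTDP1-transfected Tdp1-null chicken DT40 cells were treated with library compounds minus camptothecin and grown for at least 48 hr at 37 °C, after which cellular ATP was quantified by luminescence.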
TDP1 block = inhibitors of human tyrosyl-DNA phosphodiesterase TDP1; recombinant TDP1, AlphaScreen DNA substrate cleavage; Potency, µM (top dose mostly 130 µM), for the others: at the top dose activity change, negative = inhibition, hits mostly inhibitors; AID 485290; Q9NUW8; actives 0.28% (n = 350,000); also: potency is read from the fitted curve at half-maximal effect; nearly all actives have a fitted effect of over 40% in size
Target sequence (Q9NUW8 whole entry, looked up): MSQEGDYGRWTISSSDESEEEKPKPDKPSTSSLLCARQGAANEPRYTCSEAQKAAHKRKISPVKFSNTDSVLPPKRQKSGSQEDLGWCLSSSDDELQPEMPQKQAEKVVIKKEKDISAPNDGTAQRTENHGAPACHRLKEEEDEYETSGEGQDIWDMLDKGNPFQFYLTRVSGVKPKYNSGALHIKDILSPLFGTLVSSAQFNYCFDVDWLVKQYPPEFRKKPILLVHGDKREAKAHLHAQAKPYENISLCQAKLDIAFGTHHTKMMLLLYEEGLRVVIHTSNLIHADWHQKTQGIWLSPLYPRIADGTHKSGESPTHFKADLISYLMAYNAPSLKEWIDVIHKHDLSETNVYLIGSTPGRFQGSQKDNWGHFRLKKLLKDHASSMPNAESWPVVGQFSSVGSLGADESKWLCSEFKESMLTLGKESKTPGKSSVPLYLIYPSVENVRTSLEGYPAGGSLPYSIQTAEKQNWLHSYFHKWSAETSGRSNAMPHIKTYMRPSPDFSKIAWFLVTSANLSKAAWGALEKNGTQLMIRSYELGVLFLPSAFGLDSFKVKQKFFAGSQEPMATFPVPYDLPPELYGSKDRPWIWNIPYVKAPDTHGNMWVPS
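Recombinant human Tdp1 (E. coli-expressed, 1 nM final) preincubated with compounds 15 min at room temperature, then 5'-biotin/3'-phosphotyrosine-FITC DNA substrate (15 nM final) added for 5 min. AlphaScreen beads (10 ug/ml final) added 10 min; cleavage lowers signal.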
Six1-Eya2 blk = inhibitors of human Six1/Eya2 interaction | AlphaScreen GST-Six1/His-Eya2 binding, biochemical; hits give low values | activity change, % (no concentration beside the values) | actives 0.56% (n = 360,000) | AID 651725; in the data active = activity change below about -65%; inconclusive = mostly about -30% to -63%
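Homogeneous AlphaScreen proximity assay pairing GST-Six1 with His-tagged Eya2 (added as 5X mix: 250 nM and 500 nM) in 50 mM Tris pH 8.0, 300 mM NaCl, 1 mM TCEP. Glutathione donor and nickel acceptor beads; 1 h, 37 °C, dark.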
IL1B secr inh = inhibitors of inflammasome signaling (IL-1 beta secretion); THP-1 LPS/ATP IL-1B secretion, AlphaLISA, 16 h; hits give low values; activity change, % at 57.5 µM; actives 4.7% (n = 360,000); AID 743279; in the data active = activity change below about -50%; inconclusive = mostly about -30% to -49%
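Secreted IL-1B measured by AlphaLISA bead assay after 16 h compound exposure of THP-1 cells; compounds (final up to 57.5 uM) added 1 h before LPS (250 ng/mL) and ATP (1.25 mM) stimulation; lower signal means less secretion.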
CtBP-E1A blk = inhibitors of CtBP/E1A interaction | actives 0.49% (n = 340,000) | activity change, % (concentration not given with the values) | AID 651724 | AlphaScreen GST-E1A/His-CtBP binding, 1536-well; hits give low values; in the data active = activity change below about -65%; inconclusive = mostly about -30% to -63%
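Protein mix (5X: 125 nM each GST-E1A, His-CtBP) was incubated with pinned compound 2 h at 37 deg C in dark, in 50 mM Tris pH 8.0 buffer with 300 mM NaCl. Glutathione donor and nickel acceptor beads followed; AlphaScreen signal read after 1 h.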
* = called active by the depositor; ? = inconclusive; / = no result shown; ! = not active in a repeat; [ ] = another dose, or the depositor's remark. A selection: hits, their analogues and other compounds. The true share with any hit is near 18%. Unless noted, calls follow the shape of the dose curve; as a rule, active = well fitted curve in the direction sought with a large enough effect; inconclusive = small, poorly fitted or top-dose-only effect, or another doubt; inactive = no such curve, though single readings can be large; an effect the other way counts as inactive or inconclusive. % is scaled to controls: 0 for no effect and ±100 for the full control effect.

SMILES	TDP1 cell CPT	TDP1 cell noCPT	TDP1 block	Six1-Eya2 blk	IL1B secr inh	CtBP-E1A blk
CCOC(=O)c1c(C)[nH]c(C)c1S(=O)(=O)N(C)CC(=O)Nc1ccc(CC)cc1	-26.8%	-19.6%	10.5%	/	/	/
O=C(OCC(=O)N1CCN(C(=O)c2ccco2)CC1)c1sc2ccccc2c1Cl	-10.9%	-4.3%	4.0%	-1.6	16.2	-6.3
COc1cccc(NC(=O)c2ccc(S(=O)(=O)NCc3cccnc3)cc2)c1	?	?	/	-9.0	50.3	-17.1
CC1CCc2c(sc3nc(CN4CCOCC4)nc(Sc4ccccc4)c23)C1 (centres undefined)	?	20.6µM*	3.0%	-2.2	-20.1	-7.3
COc1ccc(N2CCN(/C(=N\S(=O)(=O)c3ccccc3)Nc3nc(C)cc(C)n3)CC2)cc1	3.1%	1.8%	9.8%	1.0	2.2	-7.0
COC(=O)C[C@@H]1C=C[C@H](NC(=O)Nc2ccc(OC)cc2)[C@@H](CO)O1	-1.2%	-0.2%	/	1.7	0.0	-0.6
COc1c(F)c(F)c(C(=O)Nc2cccc(Cl)c2N2CCOCC2)c(F)c1F	14.6µM*	20.6µM*	8.2%	3.3	-2.6	7.4
Cc1cc(NC(=O)c2ccccc2)ccc1NC(=O)Cc1ccccc1	2.1%	-2.7%	/	14.8	-7.6	-4.4
Cc1cc(Cl)ccc1NC(=S)NCC(C)C	?	29.1µM*	3.5%	9.2	-4.2	3.0
COc1ccc(NC(=O)c2noc(C(C)C)c2[N+](=O)[O-])cc1	?	?	1.1%	4.2	-29.3	-1.8
CC(=O)c1cccc(NC(=O)CCc2nnc3ccc(NCc4ccc5c(c4)OCO5)nn23)c1	-19.6%	13.2%	-8.4%	0.7	111.6	1.5
COc1ccc(CNC(=O)CN2C(=O)CSc3ccc(S(=O)(=O)N(C)C)cc32)cc1	-23.7%	-29.4%	2.6%	/	/	/
O=C(C1CCN(S(=O)(=O)c2cccs2)CC1)N1CCCC(C(F)(F)F)C1 (centres undefined)	1.2%	-15.8%	0.3%	1.8	-3.8	0.4
COc1ccc(-c2cc(C(F)(F)F)nc(SCC(=O)NC(C)c3ccccc3)n2)cc1 (centres undefined)	?	14.6µM*	0.0%	/	/	/
Cc1ccc2nc(-c3cc(NC(=O)c4ccc5c(c4)OCCO5)ccc3Cl)oc2c1	?	16.4µM*	3.2%	/	/	/
O=C(CN1CCN(S(=O)(=O)c2ccc(Br)cc2)CC1)N/N=C/c1ccc(Cl)c([N+](=O)[O-])c1	?	18.4µM*	5.5%	-18.2	-90.2*	-6.8
O=C(C[C@@H]1C[C@H]2c3cc(NC(=O)C4CCC4)ccc3O[C@H]2[C@@H](CO)O1)NCc1ccc(-c2ccccc2)cc1	18.4µM*	20.6µM*	/	-1.5	5.1	1.1
O=C(CSc1nc(O)c(Cc2ccccc2)c(=O)[nH]1)c1ccccc1	?	2.06µM*	4.1%	-17.5	2.5	-12.9
CC(C)(C)NC(=O)CSc1nc(Cc2ccccc2)nc2ccccc12	?	?	4.0%	2.5	?	-2.8
Clc1ccc(Cn2ncc3c(N4CCCCC4)ncnc32)c(Cl)c1	23.1µM*	11.6µM*	6.1%	9.5	-6.7	7.9
CCOc1ccc(NC(=O)CN(C)C(=O)c2ccc3[nH]c4c(c3c2)CC(C)CC4)cc1OCC (centres undefined)	?	-29.6%	/	?	-2.7	1.5
O=[N+]([O-])c1cc(Br)c2nsnc2c1N1CCOCC1	?	-25.9%	/	?	-2.9	?
Cc1ccnn1CCC(=O)N1CCCC(Nc2ccc(C(C)C)cc2)C1 (centres undefined)	20.6µM*	16.4µM*	/	-11.2	32.7	3.9
CC(C)CCn1cnc2c(NCc3ccccc3)ncnc21	-15.5%	?	5.6%	-0.1	-13.0	0.7
Cc1cnc(CNc2ncnc3ccc(-c4ccccc4CN(C)C)cc23)cn1	-16.8%	?	10.1%[56.1 µM]	/	/	/
SMILES	TDP1 cell CPT	TDP1 cell noCPT	TDP1 block	Six1-Eya2 blk	IL1B secr inh	CtBP-E1A blk
COc1ccccc1N(Cc1cc2ccc(C)cc2[nH]c1=O)C(C)=O	3.3%	-2.4%	1.4%	1.4	0.0	1.4
COc1ccc2c(c1)c(N=NC(N)=S)c(O)n2CC(=O)c1ccccc1	-6.5%	6.1%	/	-9.9	-17.5	1.9
Cc1onc(-c2ccccc2)c1C(=O)N/N=C/C(Br)=C/c1ccccc1	6.51µM*	9.2µM*	7.6%	-5.7	?	-4.8
Cc1ccc(NC(=O)CN2C(=O)CSc3ccc(S(=O)(=O)N(C)C)cc32)cc1C	16.4µM*	?	7.9%	/	/	/
CCOC(=O)c1c(C)n(-c2ccc(C)cc2)c2ccc(OCC(O)CNCC3CCCO3)cc12 (centres undefined)	16.4µM*	18.4µM*	1.2%	-19.0	-54.1*	-27.2
CC(C)CC1Nc2ncnc(N3CCCCC3)c2N(Cc2ccc(Br)cc2)C1=O (centres undefined)	?	16.4µM*	0.9%	-3.2	-4.9	-8.1
COc1ccc(-c2cc3nc(C)cc(N4CCN(C(=O)c5ccco5)CC4)n3n2)cc1	20.6µM*	11.6µM*	/	-0.7	-29.0	-1.0
Cc1ccc(S(=O)(=O)N2CCN(CC(=O)N/N=C\c3ccc(Cl)c([N+](=O)[O-])c3)CC2)cc1	?	?	5.7%	-6.0	?	0.6
COc1ccc(OC)c(-c2csc(NC(=O)COC(=O)c3ccc(NC(=O)CC#N)cc3)n2)c1	-27.6%	?	-0.5%	-15.9	-8.9	-17.0
CCN(CCO)CCCC(C)Nc1ccnc2cc(Cl)ccc12 (centres undefined)	2.59µM*	4.11µM*!	4.3%	/	/	/
CC(=O)c1ccc(NC(=O)CCCN2C(=O)/C(=C/C(C)=C/c3ccccc3)SC2=S)cc1	?	23.1µM*	2.6%	-3.1	-65.7*	1.3
CC(=O)Nc1ccc(NC(=O)c2c([N+](=O)[O-])c(C(C)(C)C)nn2C)cc1	-27.9%	?	4.8%	4.4	/	0.5
COc1ccc(OC)c(C(=O)c2ccccc2)c1	-11.7%	-12.9%	-0.4%[56.1 µM]	5.2	0.0	9.5
CCOC(=O)N1CCN(C(=O)c2ccc([N+](=O)[O-])cc2Cl)CC1	?	?	/	2.1	12.0	5.6
CCC(=O)N1CCC2(CC1)Oc1ccc(F)cc1C(=O)C21CC(c2ccc(Cl)cc2)=NO1 (centres undefined)	?	25.9µM*	3.5%	-11.1	?	-4.7
CCN(c1ccccc1)S(=O)(=O)c1ccc(NC(=O)c2cc(=O)c3ccc(C)c(C)c3o2)cc1	10.3µM*	11.6µM*	3.7%	/	/	/
CN1CCN(c2ccnc(N(C)CCCCCCN)n2)CC1	12.6µM*	?	/	/	/	/
Cc1cccc(NC(=O)c2cccc3c2-c2ccccc2C3=O)n1	?	16.4µM*	-7.7%	3.9	4.5	-8.3
